Screening data as filed in PubChem.
Myeloid diff 2: promotes myeloid progenitor differentiation; AID 624256; ER-HoxA9 myeloid progenitors, lysozyme-GFP differentiation, flow cytometry; actives 1% (n = 360,000); calls only at 10 µM;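 active = normalized GFP-positive differentiation at or above the plate's own cutoff, the solvent-only control mean plus 3 SD; inconclusive = no clear call, values can overlap the other calls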;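 note: cells exposed to compound for four days before flow analysis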
TPT1 inh: inhibitors of Candida albicans tRNA 2'-phosphotransferase TPT1 | inhibition, % at 5 µM | AID 1962 | actives 0.81% (n = 300,000) | recombinant caTPT1, FP RNA substrate dephosphorylation;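 active = inhibition above the mean of all tested compounds plus 3 SD, set per screening campaign, cut at about 24% in these data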;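 note: plate controls were DMSO alone for no effect and ferristatin control at 100 nM for full effect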
Rpn11 block: inhibitors of human proteasome Rpn11. human 26S proteasome, Ub4-pepOG fluorescence polarization; 20S core pre-blocked with epoxomicin. AID 588493. inhibition, % at 20 µM. actives 0.59% (n = 360,000);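 active = inhibition at 20 µM, scaled to each plate's controls, above about 33%, limit read from the data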
Target sequence (O00487 whole entry, looked up): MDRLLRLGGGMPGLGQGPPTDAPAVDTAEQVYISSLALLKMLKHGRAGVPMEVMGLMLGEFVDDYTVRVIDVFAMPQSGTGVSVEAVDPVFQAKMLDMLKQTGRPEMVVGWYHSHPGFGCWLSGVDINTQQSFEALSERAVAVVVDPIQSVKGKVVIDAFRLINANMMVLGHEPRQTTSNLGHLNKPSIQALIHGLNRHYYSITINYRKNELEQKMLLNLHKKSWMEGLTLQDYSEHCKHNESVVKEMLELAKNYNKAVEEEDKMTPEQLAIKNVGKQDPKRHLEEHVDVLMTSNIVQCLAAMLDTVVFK
HNF4A DNA FP: change in binding of human HNF4 alpha to DNA. HNF4a-FITC DNA binding, fluorescence polarization, 1 h. activity change, % at 10 µM. actives 0.3% (n = 360,000); in the data active = activity change above about 30%, passing the limit was not always enough
Starred values were filed as active, the others as inactive; i = inactive; ? = inconclusive; . = no result given; + = active, no number. Compounds with a hit are over-represented: about 2.1% of the library has one in this group of screens.

SMILES	Myeloid diff 2	TPT1 inh	Rpn11 block	HNF4A DNA FP
Cc1ccc[n+](C(C)C(=O)c2ccc(Cl)cc2)c1 (configuration not stated)	+	-1	-1	3
Cc1[nH]c2ccccc2c1CCNC(=O)c1ccc2c(c1[N+](=O)[O-])C(=O)c1ccccc1C2=O	+	-7	0	0
CC[C@]12c3[nH]c4cc(CCC(=O)N(C)C)ccc4c3CCN1C(=O)[C@@H](CC(=O)NCCc1ccccn1)C[C@@H]2C(=O)N1CCN(C(=O)c2ccco2)CC1	+	.	-2	0
Cc1ccnc(NC(=O)Nc2ccc(Br)cc2Cl)c1	+	-1	5	6
N#C/C(=C\c1ccccn1)c1ccccn1	+	2	0	1
Cc1cc2cc(C(c3nnnn3C(C)(C)C)N(Cc3ccco3)CC3CCCO3)c(=O)[nH]c2cc1C (configuration not stated)	i	2	17	43*
O=C1N=C(N2CCCC2)S/C1=C\c1ccccc1	+	6	-1	-2
C(#Cc1ccccc1)C[N+]1(CC#Cc2ccccc2)CCCC1	?	-4	-11	0
CC(=O)Nc1cccc(-c2ccnc3c2CC(C(=O)NCc2cccc(Cl)c2)O3)c1 (configuration not stated)	+	.	-3	0
COCCN1Cc2cccc(C(=O)Nc3ccc(S(=O)(=O)N4CCCCC4)cc3)c2C1=O	+	1	3	-3
Cc1cccc(C(=O)Nc2cccc(C(=O)N/N=C/c3ccncc3)c2)c1	i	-2	2	0
CCS(=O)(=O)C1=NN2C(=N)/C(=C\c3ccc(OS(=O)(=O)c4ccccc4)cc3)C(=O)N=C2S1	i	1	11	-3
CC(C)(C)OC(=O)N1CCC(NC(=O)c2[nH]cnc2C(=O)Nc2ccccc2)CC1	+	.	10	-3
CCC1CCCCN1CCCNC(=O)CS(=O)(=O)Cc1nc(-c2cccc(OC)c2)oc1C (configuration not stated)	i	-1	-2	0
N/C(=N\c1nc2c(c(=O)[nH]1)CCCC2)Nc1ccccc1	i	0	-6	2
CCOC(=O)c1sc(Nc2ccccc2)nc1C	i	-6	-3	-1
CC(=O)Oc1ccc(C(=O)Nc2ccc(C3(C#N)CCCC3)cc2)cc1	i	-2	0	-1
CN1CCN(c2ccc(-c3ccc4ccccc4n3)cc2)CC1	+	.	-9	-3
CCc1ccc2[nH]c(=O)c(CN(Cc3ccco3)S(=O)(=O)c3ccc4c(c3)OCCO4)cc2c1	i	-2	-4	-6
C=CCNC(=S)/N=c1/ccccn1CCC	+	-1	-7	-1
COc1ccc(/C=C2\SC(=O)N(CCNC(=O)C3CCN(S(=O)(=O)c4cccs4)CC3)C2=O)cc1	i	-3	-16	31*
CCn1c(N)nc2c1c(=O)n(C)c(=O)n2C	i	0	-4	-1
Cc1ccc(C2=NN(S(C)(=O)=O)C(c3ccc4c(c3)OCO4)C2)cc1 (configuration not stated)	+	0	40	51*
N#Cc1ccc[n+](CC(=O)c2ccc(Cl)cc2)c1	+	-1	8	10
COC(=O)c1c(C)[nH]c(C(=O)/C=C/c2ccc(C)cc2)c1C	i	1	4	3
SMILES	Myeloid diff 2	TPT1 inh	Rpn11 block	HNF4A DNA FP
COc1cccc(OCCNC(=O)c2cc([N+](=O)[O-])cc([N+](=O)[O-])c2)c1	+	-1	-1	-1
CCOc1ccc(N(CC(=O)NCCc2ccccc2)C(=O)CCC(=O)Nc2cc(C)ccn2)cc1	+	1	7	1
CC(C)C[C@H]1CNC(=S)N1C[C@H]1CCCN1C[C@H](Cc1ccccc1)N1C[C@H](Cc2ccc(O)cc2)N(CC2CCCCCC2)C1=S	+	.	8	3
COc1ccccc1N/C(=N/S(=O)(=O)c1ccc(C)cc1)c1ccc(Cl)cc1	i	0	4	-1
COc1cc(CNc2ccc3[nH]c(=O)[nH]c3c2)ccc1OCc1ccc(C)cc1	i	.	5	5
CC(=O)Nc1ccc(S(=O)(=O)c2ccc(C)cc2)cc1	i	-1	0	34*
O=C(Cc1ccc(NC2=NC3CS(=O)(=O)CC3S2)cc1)N1CCN(c2ccc(F)cc2)CC1 (configuration not stated)	i	1	2	-4
Cc1cc(Oc2ccc(N)cn2)ccc1Cl	+	-1	.	59
Cc1cccn2c(=O)c3cc(C(=O)NCCN4CCOCC4)n(C)c3nc12	+	-1	-1	1
COc1ccc2ccccc2c1/C=N/NC(=O)c1cccc(Br)c1	i	0	0	4
CCc1c(C)nc2cc(-c3ccc(OC)c(OC)c3)nn2c1NCC1CC1	i	7	10	0
Cc1ccc(N/C(=N/S(=O)(=O)c2cccs2)c2ccccc2)c(C)c1	+	4	4	0
CC(C)(C(=O)c1ccccc1)/[N+]([O-])=C/c1ccc(Br)cc1	i	0	-1	0
Cc1ccc(OCCC(=O)OCC(=O)Nc2cc(S(=O)(=O)N(C)C)ccc2C)cc1	+	0	-2	5
COc1cc(C(=O)C(=O)N2CCN(c3ccccc3)CC2)cc(OC)c1OC	?	.	.	2
O=C(NCC(=O)N(c1ccc(F)cc1)C(C(=O)NC1CCCC1)c1cccnc1)c1ccco1 (configuration not stated)	i	-4	2	-5
NC(Cc1ccccc1)c1csc(NC(=O)Nc2ccccc2Oc2ccccc2)n1 (configuration not stated)	+	.	-1	-4
OCCNc1nc2ccccc2n1CC(O)c1ccccc1 (configuration not stated)	i	2	-12	120*
Cc1ccc(CNC(=O)C2CCCN(S(=O)(=O)N3CC(C)CC(C)C3)C2)cc1 (configuration not stated)	i	0	-4	0
COc1ccc(Cl)cc1S(=O)(=O)N1CCCC1	i	0	0	-2
Cc1nonc1NC(=O)CSc1nc2ccccc2o1	i	-1	-2	3
COc1ccc(NC(=O)CSCC(=O)NCc2cccc(C(F)(F)F)c2)cc1	i	.	-3	1
COc1ccc(C(O)c2ncc(-c3ccccc3)[nH]2)cc1F (configuration not stated)	i	.	-4	0
COc1ccc(C(=O)CC(Nc2ccc([N+](=O)[O-])cc2)c2ccc(Cl)cc2)cc1 (configuration not stated)	+	-3	-6	-1
CC(C)(C)OC(=O)N1CCC(Cc2cc(-c3cccnc3)no2)(C(=O)O)CC1	+	-4	4	4
CCOc1ccc2nc(NC(=O)c3ccc(OCC4CCCO4)cc3)sc2c1 (configuration not stated)	+	-1	1	0
